Rab9 prom act – Rab9 promoter activation; Huh7 Rab9 promoter-luciferase reporter, luminescence, 24 h; Potency, µM (titrated, usually from 9.22 µM), for the others: at the top dose activation, negative = inhibition, most hits filed as activators; actives 2.8% (n = 320,000); also: % of control where 0% means no effect; nearly all actives have a fitted effect of over 60% in size
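Stable Rab9-luc Huh7, 1500 cells/well, 2 h settle; cmpd in DMSO, 24 h, 37 °C/5% CO2; luciferase reagent 10 min RT; luminescence.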
FLuc modulator – firefly luciferase modulation, counter-screen for miR-21 project. P08659. Potency, µM (doses to about 57.5 µM), inactives show top-dose activity change, negative = inhibition, usual class: inhibitors. purified FLuc, Km substrates, luminescence inhibition. actives 6.9% (n = 360,000);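 also: plate controls were vehicle for no effect and reference inhibitor for full effect; nearly all actives have a fitted effect of over 55% in size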
Target sequence (P08659 whole entry, looked up): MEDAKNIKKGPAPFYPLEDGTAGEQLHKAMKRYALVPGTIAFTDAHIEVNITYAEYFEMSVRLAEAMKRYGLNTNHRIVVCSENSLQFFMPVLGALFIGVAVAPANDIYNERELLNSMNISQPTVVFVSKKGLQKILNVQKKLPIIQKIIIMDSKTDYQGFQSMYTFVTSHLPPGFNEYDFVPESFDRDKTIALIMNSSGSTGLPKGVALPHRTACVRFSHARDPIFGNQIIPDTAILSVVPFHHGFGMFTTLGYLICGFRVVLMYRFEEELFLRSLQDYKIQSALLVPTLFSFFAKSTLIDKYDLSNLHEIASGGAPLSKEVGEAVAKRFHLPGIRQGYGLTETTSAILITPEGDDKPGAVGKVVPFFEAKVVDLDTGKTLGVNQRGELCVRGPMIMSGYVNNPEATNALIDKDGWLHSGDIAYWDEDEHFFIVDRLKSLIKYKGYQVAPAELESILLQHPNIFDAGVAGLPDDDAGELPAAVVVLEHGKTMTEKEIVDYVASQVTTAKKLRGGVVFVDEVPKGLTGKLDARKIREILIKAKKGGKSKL
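Biochemical qHTS of compounds, final roughly 60 µM downward over six points, against 10 nM purified firefly luciferase using Km concentrations of substrates (10 uM D-luciferin, 10 uM ATP) in Tris acetate pH 7.5 buffer; luminescence output.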
Luc counter – counter-screen: inhibitors of Kinase-Glo firefly luciferase. Potency, µM (highest dose often 38.3 µM), without a hit: at the highest dose activity change, negative = inhibition, actives largely listed as inhibitors. actives 0.28% (n = 200,000). Kinase-Glo luciferase, ATP luminescence, 8 min. Q27757; also: % is scaled to controls: 0 for no effect and ±100 for the full control effect; nearly all actives have a fitted effect of over 60% in size
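Substrate mix (final 50 mM imidazole pH 7.2, 50 mM KCl, 7 mM MgCl2, 10 uM ATP, 0.01% Tween 20, 0.05% BSA) plus pin-tool compound, then Kinase-Glo detection mix; 8 min ambient, luminescence read.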
NPC1 prom act – activates the NPC1 promoter. Huh7 NPC1 promoter luciferase reporter, 24 h. Potency, µM (top dose mostly 9.22 µM), for inactives: at the top dose activation, most hits filed as activators. actives 2.4% (n = 320,000). AID 485313; also: % of control where 0% means no effect; nearly all actives have a fitted effect of over 60% in size
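Readout is luciferase luminescence, reflecting NPC1 promoter activation in stably transfected Huh7 cells after 24 h compound exposure at 37 °C in reduced-serum medium with 10% FBS.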
SMN2 splice enh – SMN2 splice variant enhancement; HEK293 SMN2-luciferase splicing reporter, luminescence, 30-36 h; Potency, µM (top dose mostly 46.1 µM), for inactives: at the highest dose activity change, positive = activation, most hits filed as activators; actives 2.8% (n = 210,000); also: % of control where 0% means no effect; nearly all actives have a fitted effect of over 55% in size
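HEK293 cells carry an SMN2 […]–luciferase reporter in which exon 7 inclusion puts luciferase in frame. Cells were plated 10-12 h before compound addition, then incubated 30-36 h at 37C. ONE-Glo luminescence was read; sodium butyrate at 4.5 mM final served as control.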
ELG1 genotoxic – induces genotoxicity in HEK293T cells with luciferase-tagged ELG1 | HEK293T ELG1-luciferase reporter, luminescence, 16 h | actives 1.3% (n = 330,000) | Potency, µM (top dose mostly 46 µM), without a hit: at the highest dose activity change, positive = activation, most hits filed as activators | AID 504466; also: % of control where 0% means no effect; nearly all actives have a fitted effect of over 60% in size
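16 hr compound incubation (37 °C, 5% CO2) of HEK293T cells carrying luciferase-tagged ELG1; luciferase then measured by ONE-Glo luminescence after 30 min at RT.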
An asterisk follows results filed as active; ? = inconclusive; . = not tested or not shown; [ ] = dose if it differs, or a comment. Shown are actives, neighbours in structure and some others; about 7.4% of the full set was active somewhere. Calls follow the shape of the dose curve; as a rule, active = well fitted curve in the direction sought with a large enough effect; inconclusive = small, poorly fitted or top-dose-only effect, or another doubt; inactive = no such curve, though single readings can be large; an effect the other way counts as inactive or inconclusive. Potency is read from the fitted curve at half-maximal effect.

SMILES | Rab9 prom act | FLuc modulator | Luc counter | NPC1 prom act | SMN2 splice enh | ELG1 genotoxic
CCOc1ccc(NCc2nc3ccccc3n2CCOc2ccccc2)cc1 | 25% | 12µM* | -2% | ? | -43% | ?
O=C(NNc1nc2cc3c(cc2s1)OCO3)c1cccc(F)c1 | 3% | 17µM* | -4% | 9% | 18% | -4%
CCOc1ccc(CCNS(=O)(=O)c2cc(Br)cc3c2N(C(C)=O)CC3)cc1OCC | . | 3% | . | . | . | .
N#CCCn1c(=O)c(-c2cc(F)cc(F)c2)nc2cnc(OCc3ccccc3)nc21 | . | . | -3% | . | -19% | .
COc1ccc(S(=O)(=O)Nc2cccc(-c3ccc(N4CCCC4)nn3)c2)cc1OC | . | 17µM* | . | . | . | .
CCc1ccccc1NC(=O)N1CCN(c2cc(-c3noc(C)n3)ccc2C)CC1 | . | 1% | . | . | . | .
C[C@@H]1CC=C[C@H]2[C@H]1C(=O)N(Cc1ccccc1)[C@H]2c1ccc(-c2cc3ccccc3s2)cc1F | ? | 1.7µM* | . | ? | . | ?
Cc1cccc(C(=O)N/N=C/c2ccc3c(c2)OCO3)n1 | 7% | ? | -8% | 7% | -1% | 6%
Cn1c(=O)c(/C=C/c2ccccc2)nc2ccccc21 | 3.5µM* | 2.7µM* | -3% | ? | 11µM* | ?
CC(Nc1ccc2c(c1)OCCO2)C(=O)N1CCc2ccccc21 (stereo unspecified) | 29% | 27µM* | -1% | 10% | 16% | 12%
CCCNC(=O)c1ccc(-c2nc3ccccc3s2)s1 | 0.71µM* | 0.34µM* | -11% | ? | 2.8µM* | 0.21µM*
O=C(CSc1ncn[nH]1)Nc1ccc2c(c1)OCCO2 | ? | ? | -5% | 12% | 5% | ?
CCc1ccc(OCC(=O)N(Cc2ccco2)Cc2ccco2)cc1 | . | -16% | . | . | -10% | .
COc1ccc(CNc2ccc(N3CCOCC3)cc2)cc1 | ? | 27µM* | . | 13% | . | -3%
CCc1ccc(NS(=O)(=O)c2ccc(Cl)cc2OC)cc1 | . | . | -4% | . | . | .
O=C(CSc1nnc(-c2ccccc2Cl)o1)N1CCCCC1 | ? | 15µM* | -3% | ? | 16µM* | 4.6µM*
CCN1C(=O)/C(=C/C2=Cc3ccccc3OC2C)SC1=S (stereo unspecified) | 7% | 13µM* | . | -2% | . | 0%
COc1ccc(-c2noc(N3CCC(C(=O)Nc4cccc(OC)c4)CC3)n2)cc1 | 17% | -20% | . | 4% | . | -6%
O=C(Nc1c(Cl)cccc1Cl)c1cc(-c2ccco2)on1 | 0% | ? | . | -2% | . | 15%
Brc1ccc(-c2csc(/N=C/N3CCOCC3)n2)cc1 | ? | 15µM* | 4% | ? | 9% | 18µM*
Cc1ccc2cc(CN(C)C(=O)c3cccc(Cl)c3)c(=O)[nH]c2c1 | . | -8% | . | . | 8% | .
CC1CCCCN1C(=O)CSc1nnc(-c2ccccc2O)o1 (stereo unspecified) | 3.5µM* | 21µM* | . | 2.8µM* | . | 5.2µM*
O=C(/C=C/c1ccccc1)NC(=O)c1ccccc1O | ? | 1.7µM* | . | ? | . | ?
Cc1nc2cc3nc(C)sc3cc2s1 | 4µM* | 12µM* | -16% | ? | ? | ?
Cc1ccc(-c2cc(C(=O)Oc3ccc(C#N)cc3)no2)cc1 | . | -21% | . | . | . | .
O=C(Nc1cccc(O)c1)c1ccc(C(F)(F)F)cc1 | ? | 12µM* | -13% | ? | . | 18%
CCN(CCCNC(=O)c1ccc(Sc2ccc(Cl)cc2)c(NC(C)=O)c1)c1ccccc1 | . | -19% | . | . | . | .
O=S(=O)(c1ccc(OCc2nc3ccccc3s2)c(Cl)c1)N1CCOCC1 | ? | -19% | -5% | ? | 19% | 9.2µM*
